EBV LMP1 NFkB: reduces LMP1-driven NF-kappaB luciferase signal. LMP1-induced NF-kappaB luciferase reporter cells, luminescence. inhibition, % at 12.5 µM. 0.69% of 350,000 active; in the data active means inhibition above about 41%;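 further: 0% = neutral control wells and 100% = reference inhibitor control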
MITF TRPM1 inh: reduces MITF-dependent TRPM1 promoter luciferase signal | SK-MEL-5 TRPM1 promoter luciferase, 24 h | inhibition, % at 12.5 µM | 0.83% of 330,000 active | AID 488899;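 active means mean inhibition across replicates of 60% or more, whatever share of single replicates reaches that level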
Shn3 3UTR inh: reduces Shn3 3'UTR luciferase signal in osteoblasts | Clone20 osteoblast Shn3 3'UTR firefly luciferase, 24 h | inhibition, % at 12.5 µM | 0.52% of 360,000 active;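 active means mean inhibition of at least 75% with every replicate also reaching 75%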;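 further: 0% = median of neutral control wells and 100% = pilot-screen positive control compound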
Jurkat NFkB inh: inhibitors of the PMA/ionomycin-induced NF-kB reporter in Jurkat cells; PMA/ionomycin-induced NF-kB luciferase reporter, luminescence; inhibition, % at 4 µM; 0.53% of 330,000 active; in the data active means inhibition above about 50%
697 NFkB inh: inhibitors of the PMA/ionomycin-induced NF-kB reporter in 697 B cells. inhibition, % at 4 µM. 697 B-cell NF-kB luciferase reporter, 16 h. 0.33% of 330,000 active; in the data active means inhibition above about 35%
Gli-Sufu block: blocks Gli-Sufu signaling in a luciferase reporter | Sufu-KO-LIGHT fibroblasts, Gli luciferase reporter luminescence | inhibition, % at 5 µM | 0.74% of 340,000 active | AID 588413;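 active means inhibition above about 55%, limit read from the data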;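 further: 0% = DMSO-treated cells and 100% = wells with medium but no cells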
697 NFkB conf: inhibitors of the PMA/ionomycin-induced NF-kB reporter in 697 B cells, retest. shares compounds with 697 NFkB inh. 697 B-cell NF-kB luciferase, 16 h. inhibition, % at 4 µM. 35% of 2,000 active. AID 449746; in the data active means inhibition mostly above about 28%, no sharp cut-off; inactive means mostly below about 22%
Starred values were filed as active, the others as inactive; i = inactive; . = not tested or not shown. Sampled rows, rich in hits. Any-hit rate of the full collection: about 2.3%.

SMILES	EBV LMP1 NFkB	MITF TRPM1 inh	Shn3 3UTR inh	Jurkat NFkB inh	697 NFkB inh	Gli-Sufu block	697 NFkB conf
COc1ccc(/C=N/NC(=O)Nc2cccc3nsnc23)cc1OC	8	-23	7	7	-9	6	.
COc1ccc(-c2noc(N3CCC(C(=O)Nc4ccc(OC)c(OC)c4)CC3)n2)cc1	4	2	-20	17	47*	-6	38*
CC(C)NC(=O)NNC(=O)Cn1nnc(-c2cccc(Cl)c2Cl)n1	-8	-4	3	4	13	1	.
Cc1cccc(NC2=C(Cl)C(=O)OC2NC(=O)c2ccccc2)c1 (stereo not drawn)	9	6	4	14	11	6	.
COc1cc2c(cc1OC)-c1cc(Nc3ccccc3Br)nc(=O)n1CC2	1	4	4	3	35*	8	10
CCCCNC(=O)c1c(N)n(/N=C/c2ccccn2)c2nc3ccccc3nc12	.	.	.	-1	47*	.	44*
CCOC(=O)C1(Cc2ccccc2)CCN(Cc2cccc3nccnc23)CC1	-1	4	11	4	0	31	.
CN(Cc1ccccc1)C(=O)c1ccc(NC(=O)Cc2ccc(NC(=O)C3CCN(C(=O)C4CCCC4)CC3)cc2)cc1	5	5	10	.	.	3	.
COc1ccc(CNC(=O)COC(=O)c2ccc3ccccc3n2)cc1	-2	5	-21	-3	-7	3	.
Cc1ccc(NC(=O)CCNS(=O)(=O)c2ccc3c(c2)oc(=O)n3C)cc1	-2	4	-13	16	41*	1	8
CN1CCN(S(=O)(=O)c2cccc(C(=O)Oc3cccc(C#N)c3)c2)CC1	3	2	-11	20	-1	-5	.
CC(C)(C)c1ccc(C(=O)NC(=O)COC(=O)c2ccco2)cc1	-1	-6	-5	12	2	-7	.
CCOC(=O)Oc1c(OC)cc(C(=O)O[C@@H]2C[C@@H]3CN4CCc5c([nH]c6cc(OC)ccc56)[C@H]4C[C@@H]3[C@H](C(=O)OC)[C@H]2OC)cc1OC	46*	33	93*	11	37*	7	26
CC12CCC(C(=O)Nc3nc4ccccc4s3)(OC1=O)C2(C)C (stereo not drawn)	1	-38	-14	-24	-36	-53	.
Cc1cc(N2CCOCC2)nc(C(C)C)n1	4	0	0	-5	3	-13	.
CCOC(=O)c1c(NC(=O)C(=O)N/N=C/c2ccccc2OC)sc2c1CCCCC2	3	-2	-8	19	-4	-3	.
COc1ccc2c(c1)sc(N)[n+]2Cc1cc(C)cc2cccnc12	22	-9	47	.	.	26	.
O=C(CNC(=O)c1cccc(OC(F)F)c1)OCC(=O)c1ccccc1	-2	-6	0	-9	35*	6	4
Clc1ccc(CN(Cc2ccc(Cl)cc2)c2nn[nH]n2)cc1	-2	-21	-12	19	-9	7	.
CCCCOc1ccc(NC(=O)C(=O)NCCCn2ccnc2)cc1	7	4	7	10	54*	23	58*
CSc1nnc2c3ccccc3n(CCc3ccccc3)c2n1	5	-3	23	-75	i	7	i
Cc1cc(=O)[nH]c(N/N=C/c2ccco2)n1	-15	7	-11	10	15	21	.
O=C(CCCC(=O)OCC(=O)c1cccs1)Nc1ccc(Oc2ccccc2)cc1	-1	-2	-1	10	13	-4	.
CCOc1ccc(OCC(O)CNC2CCN(Cc3ccccc3)CC2)cc1 (stereo not drawn)	0	0	-10	7	5	27	.
COc1ccc(S(=O)(=O)N2CCC(C(=O)N(CC(C)C)C3CCS(=O)(=O)C3)CC2)cc1OC (stereo not drawn)	3	13	-8	3	21	-2	.
SMILES	EBV LMP1 NFkB	MITF TRPM1 inh	Shn3 3UTR inh	Jurkat NFkB inh	697 NFkB inh	Gli-Sufu block	697 NFkB conf
CCCN1C(=O)/C(=C/c2ccc3c(c2)OCO3)NC1=S	6	14	-1	.	.	-2	.
CCOc1ccccc1NC(=O)NCc1ccc(F)cc1	-5	21	3	7	7	-5	.
Cc1ccc(C(=O)N[C@H](C(=O)OCc2nnc(-c3ccccc3)o2)C(C)C)cc1	-10	-21	-7	4	13	21	.
C[C@H]1CN([C@@H](C)CO)C(=O)CCCn2nncc2CO[C@@H]1CN(C)Cc1cccc2c1OCCCO2	-3	.	-4	.	.	.	.
CCc1cccc2c(C(=O)CN3C(=O)NC4(CCCCC4)C3=O)c[nH]c12	-71	-74	12	6	-15	2	.
Cc1c(CCC(=O)N2CCC(C(=O)O)(c3ccccc3)CC2)c(=O)oc2cc3oc4c(c3cc12)CCCC4	8	54	23	-1	53*	9	37*
CCc1nnc(NC(=O)CCN2C(=O)/C(=C/c3cc(OC)c(OC)c(OC)c3)SC2=S)s1	-1	-2	-2	-25	-6	-3	.
NC(=O)c1nsc(C(=O)N(c2ccccc2F)C(C(=O)NCc2ccccc2)c2ccc(O)cc2)c1N (stereo not drawn)	3	-1	2	44	35*	13	22
COc1ccccc1CNS(=O)(=O)c1c(C(=O)N2CCCCCC2)c(C)n(C)c1C	4	0	10	6	-3	-14	.
COCCNC(=O)/C(C#N)=C/c1ccc(-c2ccc(OC)cc2[N+](=O)[O-])o1	5	4	15	1	35*	-1	19
Cc1n(Cc2ccccc2)c2cc([N+](=O)[O-])ccc2[n+]1Cc1ccccc1	12	13	-6	-12	3	10	.
O=C(O)C1CCN(C(=O)COc2ccc3c4c(c(=O)oc3c2)CCCC4)CC1	6	2	-25	1	38*	-1	13
Cc1cccc(/C=C2\CCC(=C3SCCCS3)C2=O)c1	48*	33	52	-119	-319	-60	-358
Clc1ccc(CSc2nncn2-c2ccccn2)cc1	8	-11	-8	9	-2	-21	.
CCN(CC)c1ccc(C2Nc3cccc4cccc(c34)N2)cc1	-9	-58	-50	-13	-71	18	.
CCOC(=O)N1CCN(CC(=O)Nc2ccc([N+](=O)[O-])cc2C(=O)Nc2ccccc2F)CC1	-7	-3	11	42	38*	6	39*
CC(=O)Nc1cccc(NC(=O)c2cc(-c3cccnc3)nc3ccc(Br)cc23)c1	-10	8	24	10	41*	2	16
COc1ccc(N/C=C/C(=O)c2ccccc2)cc1	2	14	6	-46	-327	-58	-324
COc1cccc(C(=O)C(CCC#N)c2ccccc2)c1 (stereo not drawn)	-6	.	11	.	.	.	.

Screens deposited in PubChem BioAssay by several laboratories.
